The values that follow come from PubChem BioAssay (NCATS).

The list shows a part of the results. Inconclusive results are not listed. Calls of active or inactive are those of the source. Calls follow the shape of the dose curve; as a rule, active = well fitted inhibition curve with a large enough effect; inconclusive = small, poorly fitted or top-dose-only effect, or another doubt; inactive = no such curve, though single readings can be large or run the other way.
Potency is read from the fitted curve at half-maximal effect.

Chain of DNA polymerase eta (Homo sapiens) (Q9Y253 whole entry, looked up): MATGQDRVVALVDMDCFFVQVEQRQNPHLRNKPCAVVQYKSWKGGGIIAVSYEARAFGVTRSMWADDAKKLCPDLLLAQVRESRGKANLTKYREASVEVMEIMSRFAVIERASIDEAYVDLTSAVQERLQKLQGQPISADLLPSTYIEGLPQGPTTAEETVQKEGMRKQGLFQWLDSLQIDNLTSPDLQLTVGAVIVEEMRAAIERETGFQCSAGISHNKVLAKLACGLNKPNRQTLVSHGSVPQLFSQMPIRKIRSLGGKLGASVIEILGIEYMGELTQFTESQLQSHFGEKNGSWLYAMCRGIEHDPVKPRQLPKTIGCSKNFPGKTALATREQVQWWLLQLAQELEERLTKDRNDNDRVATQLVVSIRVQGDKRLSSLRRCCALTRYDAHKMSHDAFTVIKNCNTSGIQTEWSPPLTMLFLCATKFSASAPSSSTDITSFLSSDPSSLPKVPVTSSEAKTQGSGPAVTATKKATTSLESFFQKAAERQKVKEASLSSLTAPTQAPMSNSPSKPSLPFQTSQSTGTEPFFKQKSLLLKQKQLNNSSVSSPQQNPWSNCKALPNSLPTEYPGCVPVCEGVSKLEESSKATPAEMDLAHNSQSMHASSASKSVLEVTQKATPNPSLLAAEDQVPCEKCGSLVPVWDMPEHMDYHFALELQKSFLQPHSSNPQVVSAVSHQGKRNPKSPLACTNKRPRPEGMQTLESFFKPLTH

The target in the assay is DNA polymerase eta (Homo sapiens) (UniProt Q9Y253). Kind of assay: qHTS for Inhibitors of Polymerase Eta: Confirmatory Assay for Cherry-picked Compounds (AID 720502). The settings on record: Pol eta primer extension, TAMRA/BHQ fluorescence, 10 min. From the text:
The Y-family of DNA polymerases, such as the Polymerase Eta (Pol eta), are specifically involved in DNA repair. Pol eta copies undamaged DNA with a lower fidelity than other DNA-directed polymerases. However, it accurately replicates UV-damaged DNA. When thymine dimers are present, this polymerase inserts the complementary nucleotides in the newly synthesized DNA, thereby bypassing the lesion and suppressing the mutagenic effect of UV-induced DNA damage. […] Thus, while Pol eta's (and most likely iota's) normal function is to protect humans against the deleterious consequences of DNA damage, under certain conditions they can have deleterious effects on human health. As a consequence, small molecule inhibitors of Pol eta (identified from a high throughput replication assay) have potential therapeutic applications. A 1536-well format, fluorescence based, high-throughput screen (AID 588591) is developed in collaboration with the National Institute of Child Health & Human Development (NICHD) to screen for inhibitors of the Pol eta enzyme. This screen is used to validate the activity of the selected compounds from the primary assay against the human Pol eta. Inhibition is the desired outcome for this assay. NIH Chemical Genomics Center [NCGC] NIH Molecular Libraries Probe Centers Network [MLPCN] MLPCN Grant: MH090825 Assay Submitter (PI): Roger Woodgate, NICHD
Three microliters of reagents (buffer in column 3 and 4 as negative control while 10 nM Pol eta in columns 1, 2, and 5-48) were dispensed into a 1536-well black solid-bottom plate. Compounds (23 nL) were transferred via Kalypsys pin tool equipped with 1536-pin array. The plates were then incubated for 15 min at room temperature, and 1 uL of substrate was added to start the reaction for a final concentration of 50 nM. The substrate was made by the annealing of unlabeled oligodeoxynucleotide primer (59-[…]-39) and TAMRA-labeled reporter strand (59-[…]-6-TAMRA-39) to oligodeoxynucleotide template labeled with BHQ-2 (59-BHQ-2-[…]-39) described in detail at the Yamanaka et.al. (PLOS, 2012) reference paper. The assay plates were initially read after 0 min and again after 10 min of kinetic reaction using the PerkinElmer Viewlux reader equipped with 525 nm excitation and 598 nm emission filters.
In general terms: Quantitative high-throughput screening tests each substance at several concentrations.
On to `COc1ccc(Cl)cc1NC(=O)CCS(=O)(=O)c1ccc(Br)cc1`, for which the Potency was 16.9 µM (active).
Consider `Cc1ccc2cc(/C=N/Nc3ccc(C(=O)O)cc3)c(Cl)nc2c1`, for which the Potency was 30.1 µM (active).
On to `C=CC1=C(C(=O)O)N2C(=O)[C@@H](NC(=O)/C(=N/OCC(=O)O)c3csc(N)n3)[C@H]2SC1`, for which the Potency was 3.38 µM (active).
As for `Cc1nnc(SCC(=O)Nc2ccc(S(=O)(=O)Nc3ccc(Cl)nn3)cc2)s1`, the figure is 53.6 µM (active); as for `CCOc1ccccc1/C=c1\sc2nc(-c3ccco3)nn2c1=O`, 60.1 µM (active).
Under `NC(CSC(c1ccccc1)(c1ccccc1)c1ccc(-c2ccccc2)cc1)C(=O)O` (stereo not given) stands 75.7 µM (active).
Consider `ON=C1/C(=N\O)CC2(C/C1=N/O)OCCO2`, for which the Potency was 30.1 µM (active).
Consider `O=C(COC(=O)CCC(=O)c1cccs1)NCc1ccco1`, for which the Potency was 75.7 µM (active).
With `NC(=O)CSc1nnc(NC(=O)c2ccc(Br)o2)s1`, the Potency is 26.9 µM (active).
Under `Cc1cc(C)cc(C(=O)NC2C(=O)N3C(C(=O)O)=C(CSc4nnc(C)s4)CSC23)c1` (stereo not given) stands 26.9 µM (active).
Under `CC1CCN(c2ccc(S(=O)(=O)Nc3cc(C(=O)O)cc(C(=O)O)c3)cc2[N+](=O)[O-])CC1` stands 60.1 µM (active).
As to `C=C(C)C(=O)O[C@H]1C/C(C)=C\C(=O)/C=C(\C)[C@H](O)[C@@H]2OC(=O)C(=C)[C@@H]21`, the Potency is 75.7 µM (active).
As for `O=C(COC(=O)c1ccc(F)cc1F)Nc1ncccn1`, the Potency was 37.9 µM (active).
As for `Cc1cc(/C=N/Nc2ccc([N+](=O)[O-])cn2)c(C)n1-c1cccc(C(=O)O)c1`, the figure is 26.9 µM (active); as for `COC(=O)Cc1cc(=O)n(-c2nc3ccccc3s2)[nH]1`, 84.9 µM (active); as for `C#Cc1ccc([C@@H]2C=C(C(=O)O)O[C@H](OCCCCO)C2)cc1`, 84.9 µM (active).
Under `Cc1oc2c(C)c3oc(=O)c(CC(=O)N[C@@H](CC(C)C)C(=O)N[C@@H](Cc4ccccc4)C(=O)O)c(C)c3cc2c1C` stands 47.8 µM (active); under `O=C(O)C(c1ccccc1)N1C(=O)/C(=C\c2ccc(-c3cccc(Cl)c3)o2)SC1=S` (stereo not given), 75.7 µM (active).
Under `Cc1cc(/C=C2\SC(=O)N(C)C2=O)c(C)n1-c1cccc(C(=O)O)c1` stands 30.1 µM (active); under `COCCNC(=O)Nc1ccc2nc(-c3ccco3)c(-c3ccco3)nc2c1`, 5.36 µM (active).
As for `O=C(N/N=C/c1ccco1)c1ccc(C(=O)N/N=C/c2ccco2)o1`, the Potency was 53.6 µM (active).
As for `CC1=NN(c2ccc(Cl)c(C(=O)O)c2)C(=O)/C1=C/c1ccc(-c2ccccc2[N+](=O)[O-])o1`, the figure is 75.7 µM (active); as for `O=C1NN(c2ccccc2)C(=O)/C1=C/c1ccc(-c2cccc(C(=O)O)c2)o1`, 30.1 µM (active); as for `O=C1COc2c1ccc(O)c2O`, 9.53 µM (active).
As for `O=C(CSc1nc2ccccc2c(=O)[nH]1)Nc1nc(-c2ccc(Br)cc2)cs1`, the Potency was 75.7 µM (active).
On to `CCc1ccc2nc3sc(C(=O)Nc4nnc(CC)s4)c(N)c3cc2c1`, for which the Potency is 60.1 µM (active).
As for `CCOc1cccc2c1N[C@@H](c1ccc(C(=O)O)cc1)[C@H]1CC=C[C@@H]21`, the figure is 7.57 µM (active).
Consider `N#C/C(=C\C1=C(N2CCOCC2)C(=C\c2ccccc2)/CC1)C(=O)Nc1ccccc1F`, for which the Potency is 30.1 µM (active).
As for `CCc1nc2cccnc2n1-c1ccc(C(=O)O)cc1`, the figure is 10.7 µM (active).
Turning to `O=C1Nc2ccc([N+](=O)[O-])cc2C1=Nc1cccc(CO)c1`, the Potency was 75.7 µM (active).
As for `CCCN1CCN(C(=O)Cn2ncc3ccccc32)CC1`, the figure is 75.7 µM (active); as for `CSc1nnc(SCc2nc3sc(C(=O)O)c(C)c3c(=O)[nH]2)s1`, 5.36 µM (active); as for `O=C(Nc1ccc(S(=O)(=O)Nc2nccs2)cc1)c1cc(-c2ccncc2)nc2ccccc12`, 67.5 µM (active).
As to `CN1CCN(CCCNC(=O)c2ccc(/C=C3\Oc4ccccc4N(Cc4ccc(Cl)cc4)C3=O)cc2)CC1`, the Potency was 19 µM (active).
In the case of `Cc1ccc(C(=O)O)cc1-c1ccc(/C=C2\SC(=O)N(CC(=O)Nc3ccc4c(c3)OCO4)C2=O)o1`, the Potency was 19 µM (active).
Under `Cc1c(CC(=O)N2CCN(C(=O)C3COc4ccccc4O3)CC2)c(=O)oc2c(O)c(O)ccc12` (stereo not given) stands 7.57 µM (active).
In the case of `Cc1ccc(-c2nn(-c3ccccc3)cc2/C=C2\SC(=S)N(CCCCCC(=O)O)C2=O)o1`, the Potency is 75.7 µM (active).
Regarding `O=C(Cc1ccc(S(=O)(=O)N2CCCC2)s1)NC1CCCCCC1`, the Potency was 60.1 µM (active).
For the compound `COc1ccc2[nH]c3c(C)c4cc[n+](C)cc4c(C)c3c2c1`, the Potency is 9.53 µM (active).
For `COc1ccccc1C(=O)N/C(=C/c1ccco1)C(=O)Nc1ccc(C(=O)O)cc1`, the Potency is 53.6 µM (active).
